# The supplement of paper PMC8728848
# The sample as a whole holds a higher share of the strongest signals than the screen did.
# B1: Endo180d1-D4 (Homo sapiens), Q9UBG0 (protein)
# chain: MGPGRPAPAPWPRHLLRCVLLLGCLHLGRPGAPGDAALPEPNVFLIFSHGLQGCLEAQGGQVRVTPACNTSLPAQRWKWVSRNRLFNLGTMQCLGTGWPGTNTTASLGMYECDREALNLRWHCRTLGDQLSLLLGARTSNISKPGTLERGDQTRSGQWRIYGSEEDLCALPYHEVYTIQGNSHGKPCTIPFKYDNQWFHGCTSTGREDGHLWCATTQDYGKDERWGFCPIKSNDCETFWDKDQLTDSCYQFNFQSTLSWREAWASCEQQGADLLSITEIHEQTYINGLLTGYSSTLWIGLNDLDTSGGWQWSDNSPLKYLNWESDQPDNPSEENCGVIRTESSGGWQNRDCSIALPYVCKKKPNATAEPTPPDRWANVKVECEPSWQPFQGHCYRLQAEKRSWQESKKACLRGGGDLVSIHSMAELEFITKQIKQEVEELWIGLNDLKLQMNFEWSDGSLVSFTHWHPFEPNNFRDSLEDCVTIWGPEGRWNDSPCNQSLPSICKKAGQLSQGAAEEDHGCRKGWTWHSPSCYWLGEDQVTYSEARRLCTDHGSQLVTITNRFEQAFVSSLIYNWEGEYFWTALQDLNSTGSFFWLSGDEVMYTHWNRDQPGYSRGGCVALATGSAMGLWEVKNCTSFRARYICRQSLGTPVTPELPGPDPTPSLTGSCPQGWASDTKLRYCYKVFSSERLQDKKSWVQAQGACQELGAQLLSLASYEEEHFVANMLNKIFGESEPEIHEQHWFWIGLNRRDPRGGQSWRWSDGVGFSYHNFDRSRHDDDDIRGCAVLDLASLQWVAMQCDTQLDWICKIPRGTDVREPDDSPQGRREWLRFQEAEYKFFEHHSTWAQAQRICTWFQAELTSVHSQAELDFLSHNLQKFSRAQEQHWWIGLHTSESDGRFRWTDGSIINFISWAPGKPRPVGKDKKCVYMTASREDWGDQRCLTALPYICKRSNVTKETQPPDLPTTALGGCPSDWIQFLNKCFQVQGQEPQSRVKWSEAQFSCEQQEAQLVTITNPLEQAFITASLPNVTFDLWIGLHASQRDFQWVEQEPLMYANWAPGEPSGPSPAPSGNKPTSCAVVLHSPSAHFTGRWDDRSCTEETHGFICQKGTDPSLSPSPAALPPAPGTELSYLNGTFRLLQKPLRWHDALLLCESHNASLAYVPDPYTQAFLTQAARGLRTPLWIGLAGEEGSRRYSWVSEEPLNYVGWQDGEPQQPGGCTYVDVDGAWRTTSCDTKLQGAVCGVSSGPPPPRRISYHGSCPQGLADSAWIPFREHCYSFHMELLLGHKEARQRCQRAGGAVLSILDEMENVFVWEHLQSYEGQSRGAWLGMNFNPKGGTLVWQDNTAVNYSNWGPPGLGPSMLSHNSCYWIQSNSGLWRPGACTNITMGVVCKLPRAEQSSFSPSALPENPAALVVVLMAVLLLLALLTAALILYRRRQSIERGAFEGARYSRSSSSPTEATEKNILVSDMEMNEQQE
# What was measured:
# Experiment in all cases: glycan array binding signal (z-score within array); higher = stronger binding
# Conditions in all cases: glycan notation: IUPAC condensed, linker removed
# [1] = target: Neu5Ac(a2-3)Gal(b1-3)[Neu5Ac(a2-6)]GalNAc
# Outline: (§1)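 Negative Z-scores can be read as non-binding. The Z-score is calculated within each array and then averaged across arrays of one protein sequence at different concentrations or buffers and across linkers. Arrays, 3228 in all, were curated from the Consortium for Functional Glycomics database and kept only where the protein sequence was available.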
# [2] = target: Neu5Ac(a2-3)Gal(b1-4)GlcNAc(b1-2)Man(a1-3)[Neu5Ac(a2-3)Gal(b1-4)GlcNAc(b1-2)Man(a1-6)]Man(b1-4)GlcNAc(b1-4)GlcNAc
# Outline: as §1
# [3] = target: Neu5Ac(a2-3)Gal(b1-4)GlcNAc(b1-3)Gal
# Outline: as §1
# [4] = target: Neu5Ac(a2-3)Gal(b1-4)[Fuc(a1-3)]GlcNAc
# Outline: as §1
# [5] = target: Neu5Ac(a2-3)Gal(b1-4)[Fuc(a1-3)]GlcNAc(b1-3)Gal(b1-4)[Fuc(a1-3)]GlcNAc(b1-3)Gal(b1-4)[Fuc(a1-3)]GlcNAc
# Outline: as §1
# [6] = target: Neu5Ac(a2-6)Gal(b1-4)GlcNAc(b1-2)Man(a1-3)[GlcNAc(b1-2)Man(a1-6)]Man(b1-4)GlcNAc(b1-4)GlcNAc
# Outline: as §1
# [7] = target: Neu5Ac(a2-6)Gal(b1-4)GlcNAc(b1-2)Man(a1-3)[Neu5Ac(a2-3)Gal(b1-4)GlcNAc(b1-2)Man(a1-6)]Man(b1-4)GlcNAc(b1-4)GlcNAc
# Outline: as §1
# [8] = target: Neu5Ac(a2-6)Gal(b1-4)GlcNAc(b1-2)Man(a1-6)[GlcNAc(b1-2)Man(a1-3)]Man(b1-4)GlcNAc(b1-4)GlcNAc
# Outline: as §1
# [9] = target: Neu5Ac(a2-6)Gal(b1-4)GlcNAc(b1-2)[Neu5Ac(a2-6)Gal(b1-4)GlcNAc(b1-4)]Man(a1-3)[GlcNAc(b1-4)][Neu5Ac(a2-6)Gal(b1-4)GlcNAc(b1-2)[Neu5Ac(a2-6)Gal(b1-4)GlcNAc(b1-6)]Man(a1-6)]Man(b1-4)GlcNAc(b1-4)GlcNAc
# Outline: as §1
# [10] = target: Neu5Ac(a2-6)Gal(b1-4)GlcNAc(b1-2)[Neu5Ac(a2-6)Gal(b1-4)GlcNAc(b1-6)]Man(a1-6)[Neu5Ac(a2-6)Gal(b1-4)GlcNAc(b1-2)Man(a1-3)][GlcNAc(b1-4)]Man(b1-4)GlcNAc(b1-4)GlcNAc
# Outline: as §1
# [11] = target: Neu5Ac(a2-6)Gal(b1-4)GlcNAc(b1-3)Gal(b1-4)[Fuc(a1-3)]GlcNAc(b1-3)Gal(b1-4)[Fuc(a1-3)]GlcNAc
# Outline: as §1
# [12] = target: Neu5Ac(a2-6)Gal(b1-4)GlcNAc(b1-6)GalNAc
# Outline: as §1
# [13] = target: Neu5Ac(a2-6)Gal(b1-4)GlcNAc(b1-6)[Gal(b1-3)GlcNAc(b1-3)]Gal(b1-4)Glc
# Outline: as §1
# [14] = target: Neu5Gc(a2-8)Neu5Ac(a2-3)Gal(b1-4)GlcNAc
# Outline: as §1
binder,measurement,setting,value
B1,glycan array binding signal (z-score),[1],-0.517
same,glycan array binding signal (z-score),[2],-0.688
same,glycan array binding signal (z-score),[3],0.249
same,glycan array binding signal (z-score),[4],-0.083
same,glycan array binding signal (z-score),[5],-0.132
same,glycan array binding signal (z-score),[6],3.38
same,glycan array binding signal (z-score),[7],0.363
same,glycan array binding signal (z-score),[8],-0.485
same,glycan array binding signal (z-score),[9],-0.277
same,glycan array binding signal (z-score),[10],2.92
same,glycan array binding signal (z-score),[11],2.78
same,glycan array binding signal (z-score),[12],0.474
same,glycan array binding signal (z-score),[13],-0.046
same,glycan array binding signal (z-score),[14],-0.032
